PubChem BioAssay (NCI)
The panel holds about 83,000 compounds, 20% with a hit somewhere; the sample as a whole holds those more often.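 A percent growth of 40 corresponds to 60% growth inhibition; 0 means no net growth; -100 means all cells died. Active threshold: below 10.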 The source made the active and inactive calls.

Assays:
Experiment in all cases: NCI-60 one-dose screen, 48 h (100 = growth as untreated, 0 = no growth, -100 = all killed)
Conditions in all cases: 10 µM unless noted
[1] = tested on: NCI-H23 lung
[2] = tested on: NCI-H226 lung
[3] = tested on: NCI-H322M lung
[4] = tested on: HOP-62 NSCLC
[5] = tested on: NCI-H460 lung
[6] = tested on: NCI-H522 lung
[7] = tested on: A549/ATCC NSCLC
[8] = tested on: 786-0 renal
[9] = tested on: COLO 205 colon
[10] = tested on: DU-145 prostate
[11] = tested on: K-562 leukemia
[12] = tested on: MALME-3M melanoma
[13] = tested on: MDA-MB-231 breast
[14] = tested on: RXF 393 renal
[15] = tested on: SF-268 CNS
[16] = tested on: SF-295 CNS
[17] = tested on: SF-539 CNS
[18] = tested on: UACC-257 melanoma
[19] = tested on: M14 melanoma

Measured: growth

Cn1c(=O)c2c(nc(N/N=C/c3ccccc3Cl)n2C)n(C)c1=O
inactive: [1] 94.4% | [2] 107% | [3] 116% | [4] 112% | [5] 120% | [6] 83.1% | [7] 107% | [8] 97.8% | [9] 113% | [10] 140% | [11] 100% | [12] 109% | [13] 100% | [14] 112% | [15] 124% | [16] 101% | [17] 87.2% | [18] 94.8% | [19] 103%

CC(NC(=O)c1ccccc1)C(=O)Nc1ccccc1 (stereo not drawn)
inactive: [1] 105% | [2] 104% | [3] 127% | [4] 103% | [5] 118% | [6] 99.6% | [7] 96.3% | [8] 105% | [9] 106% | [10] 118% | [11] 91.4% | [12] 145% | [13] 115% | [14] 118% | [15] 108% | [16] 125% | [17] 97.2% | [18] 103% | [19] 103%

CC(=O)CC(c1ccc([N+](=O)[O-])cc1)c1c(O)c2ccccc2oc1=O (stereo not drawn)
inactive: [1] 106% | [2] 93.9% | [3] 98.7% | [4] 102% | [5] 104% | [6] 97.3% | [7] 95.7% | [8] 95.4% | [9] 112% | [10] 106% | [11] 104% | [12] 98.3% | [13] 95.9% | [14] 108% | [15] 99% | [16] 104% | [17] 97.1% | [18] 120% | [19] 102%

COc1cccc(N2CCN(c3ncnc4cc[nH]c34)CC2)c1
inactive: [1] 42.8% | [2] 55.1% | [3] 94% | [4] 34.2% | [5] 66.9% | [6] 51.5% | [7] 60.2% | [8] 70.9% | [9] 88.2% | [10] 90.6% | [11] 37.7% | [12] 75.1% | [13] 84.4% | [14] 99.3% | [15] 90.7% | [16] 44.2% | [17] 72.8% | [18] 47.5% | [19] 58.2%

O=C(NNC(=O)c1cccc(Cl)c1)c1ccccc1
inactive: [1] 108% | [2] 96.2% | [3] 107% | [4] 109% | [5] 106% | [6] 111% | [7] 97.6% | [8] 102% | [9] 116% | [10] 110% | [11] 114% | [12] 106% | [13] 113% | [14] 109% | [15] 108% | [16] 106% | [17] 107% | [18] 110% | [19] 112%

O=c1c2cc(Cl)ccc2oc2ccc(OCCCCCN3CCCCC3)cc12
inactive: [1] 75.1% | [2] 86.7% | [3] 89.7% | [4] 88.9% | [5] 10.2% | [6] 36.2% | [7] 32.3% | [8] 35.4% | [9] 10.6% | [10] 74.6% | [12] 74.9% | [13] 46.1% | [14] 60.9% | [15] 73.1% | [16] 75.5% | [17] 58.3%
active: [11] 2.44% | [18] -26.2% | [19] -67.4%

O=C(/C=C/c1ccc(F)cc1)N1CCN(C(=O)/C=C/c2ccc(C(F)(F)F)cc2)CC1
inactive: [1] 106% | [2] 108% | [3] 106% | [4] 109% | [5] 116% | [6] 92% | [7] 96.9% | [8] 107% | [9] 126% | [10] 109% | [11] 104% | [12] 98.6% | [13] 96.8% | [14] 120% | [15] 114% | [16] 119% | [17] 123% | [18] 97.3% | [19] 97.4%

COc1cnc2c(c1)C(=O)c1c-2n(CCCN2CCNCC2)c(=O)c2cc(Cl)ccc12
active: [1] -63.2% | [4] -24.4% | [5] -81.2% | [7] -30.9% | [8] -81.1% | [10] -95.8% | [11] -75.8% | [12] -51.5% | [13] -73.1% | [14] -1.72% | [15] -75.6% | [17] -93.8% | [19] -79.5%
inactive: [2] 18.6% | [3] 54.3% | [6] 17.4% | [9] 22.7% | [16] 15.5% | [18] 22.4%

N=c1nc(N2CCCCC2)cc(N)n1O
inactive: [1] 115% | [2] 92.7% | [3] 126% | [4] 101% | [5] 113% | [6] 103% | [7] 103% | [8] 117% | [9] 106% | [10] 114% | [11] 116% | [12] 145% | [13] 108% | [14] 108% | [15] 109% | [16] 103% | [17] 116% | [18] 99.8% | [19] 123%

N/N=C(\C(=N\N)c1ccccc1)c1ccccc1
inactive: [1] 98.8% | [2] 88.2% | [3] 94.6% | [4] 91.7% | [5] 108% | [6] 86.6% | [7] 101% | [8] 97.6% | [9] 108% | [10] 113% | [11] 111% | [12] 88% | [13] 111% | [14] 118% | [15] 103% | [16] 105% | [17] 103% | [18] 107% | [19] 96.6%

CN1C(=O)N(C)C2C1NN=c1s/c(=C\c3ccc(C(F)(F)F)cc3)c(=O)n12 (stereo not drawn)
inactive: [1] 39.5% | [2] 43.2% | [3] 32.4% | [4] 31.9% | [5] 11.7% | [7] 31.9% | [8] 25.5% | [11] 10.6% | [12] 56% | [13] 60.4% | [15] 45.1% | [16] 10.4% | [18] 44.6% | [19] 16%
active: [6] 2.74% | [9] -0.525% | [10] 9.33% | [14] -3.65% | [17] 3.31%

c1cc(C2CCCCC2)ccc1-c1cnc2nonc2n1
inactive: [1] 38.7% | [2] 47.5% | [3] 50.1% | [4] 18.5% | [5] 14.4% | [7] 34.6% | [8] 13.5% | [10] 13.8% | [12] 48.8% | [13] 18.6% | [15] 32% | [16] 28.3% | [18] 42.6%
active: [6] -2.99% | [9] 2.48% | [11] 5.7% | [14] -3.18% | [17] 0.0756% | [19] -16.7%

COc1ccc(-c2nc3ccccc3n3cccc23)cc1
inactive: [1] 86.1% | [2] 94.7% | [3] 96.6% | [4] 116% | [5] 112% | [6] 101% | [7] 102% | [8] 100% | [9] 120% | [10] 119% | [11] 96.3% | [12] 127% | [13] 97.9% | [14] 135% | [15] 109% | [16] 114% | [17] 101% | [18] 109% | [19] 100%

COc1cc(Nc2ncccc2/C=C/C(=O)c2cc(OC)c(OC)c(OC)c2)cc(OC)c1OC
inactive: [1] 81.7% | [2] 82.9% | [3] 102% | [4] 92.7% | [5] 79.7% | [6] 87.8% | [7] 68.8% | [8] 91.7% | [9] 75.2% | [10] 80.6% | [11] 45.5% | [12] 103% | [13] 93.3% | [14] 86% | [15] 83.3% | [16] 84.2% | [17] 78.9% | [18] 67% | [19] 86.7%

Clc1ccc(C2=NN[C@H](c3cn(-c4ccccc4)nc3-c3ccccc3)C2)cc1
inactive: [1] 52% | [2] 55% | [3] 72.5% | [4] 16.1% | [5] 45.5% | [6] 76.3% | [7] 46.5% | [8] 83.7% | [9] 70.1% | [10] 55.3% | [11] 61.6% | [12] 64.3% | [13] 64.4% | [14] 42.6% | [15] 74.6% | [17] 67% | [18] 66.3% | [19] 71.1%
active: [16] -20.8%

COc1ccc(CNc2c3ccccc3nc3ccccc23)cc1F
active: [5] 6.34% | [9] 8.7% | [11] 4.81%
inactive: [1] 27% | [2] 43% | [3] 31.6% | [4] 44.5% | [6] 36.2% | [7] 22.8% | [8] 26% | [10] 27.2% | [12] 23.6% | [13] 29.2% | [14] 11.1% | [15] 49.1% | [16] 20.1% | [17] 18.2% | [18] 37.8% | [19] 19.9%

CC(C)[C@@]12C[C@@H](OC(=O)[C@H]3CO3)[C@@](C)(O1)[C@@H]1CC[C@@H](C)[C@H]1[C@@H]2OC(=O)/C=C/c1ccccc1
inactive: [1] 88.4% | [2] 54.1% | [3] 85.4% | [4] 72% | [5] 89.8% | [6] 72.2% | [7] 61.5% | [8] 91.3% | [9] 109% | [10] 102% | [11] 90.1% | [12] 87% | [13] 78.7% | [14] 59.6% | [15] 54.8% | [16] 85.2% | [17] 91.1% | [18] 68.3% | [19] 102%

COc1cc(C2CC(c3ccccc3)=NN2C=O)ccc1Oc1ccnc2cc(Cl)ccc12 (stereo not drawn)
inactive: [1] 36.7% | [2] 46.6% | [3] 100% | [4] 74.2% | [5] 73.8% | [6] 42.7% | [7] 56% | [8] 79.9% | [9] 101% | [10] 77.9% | [11] 51.1% | [12] 52.7% | [13] 74.6% | [14] 98.9% | [15] 65.6% | [16] 43.3% | [17] 79.8% | [18] 31.6% | [19] 54.9%

N/C(=C\C(=O)n1nc(-c2ccccc2)cc1N)c1ccccc1
inactive: [1] 58.3% | [2] 73.4% | [3] 65.4% | [4] 64% | [5] 36% | [7] 55.1% | [8] 65% | [9] 41.6% | [10] 58.2% | [11] 25.6% | [12] 42.6% | [13] 51.5% | [14] 77.2% | [15] 63.8% | [16] 44.5% | [17] 59.4% | [18] 58.3% | [19] 31.6%
active: [6] -22.3%

CN1C(=O)NC(Cc2c[nH]c3c(Cl)cccc23)C1=O (stereo not drawn)
inactive: [1] 102% | [2] 93.8% | [3] 120% | [4] 107% | [5] 112% | [6] 96.4% | [7] 102% | [8] 109% | [9] 105% | [10] 123% | [11] 101% | [12] 141% | [13] 117% | [14] 92.1% | [15] 110% | [16] 109% | [17] 98.4% | [18] 116% | [19] 108%

Cc1ccc(Nc2cccc3ccccc23)cc1
inactive: [1] 83.6% | [2] 90.1% | [3] 82.8% | [4] 91.9% | [5] 103% | [6] 68.4% | [7] 90.5% | [8] 88.9% | [9] 101% | [10] 109% | [11] 63% | [12] 94.2% | [13] 88.5% | [14] 91.2% | [15] 92.4% | [16] 112% | [17] 99.8% | [18] 86.4% | [19] 89.6%

C[C@@H]1CC2C3CCC4=CC(=O)C=C[C@]4(C)[C@@]3(Cl)[C@@H](O)C[C@]2(C)[C@@]1(OC(=O)c1ccco1)C(=O)CCl (stereo partly drawn)
inactive: [1] 66.5% | [2] 62.8% | [3] 74.3% | [4] 94.4% | [5] 62.1% | [6] 73.9% | [7] 33.6% | [8] 80.5% | [9] 111% | [10] 79% | [11] 56.7% | [12] 87.7% | [13] 72.2% | [14] 77.7% | [15] 53.7% | [16] 64.4% | [17] 53% | [18] 96.4% | [19] 82%
